A selection: hits, their analogues and other compounds. The true share with any hit is near 2.8%.
PAX8 reporter: inhibitors of PAX8-driven TPO luciferase reporter, primary screen, RMG-I cells, single concentration; SteadyGlo, 24 h; inhibition, % at 12.6 µM; 1.2% of 360,000 active; AID 652154, 2013;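 active = mean replicate inhibition at least 60% with every replicate also reaching 60%; inconclusive = only one of the two criteria is met; inactive = mean below 60% and not all replicates reaching 60%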;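 also: luciferase light reporting Pax8 driven TPO promoter activity; plate controls were median of neutral control wells for no effect and mitoxantrone controls for full effect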
TROY signal inh: inhibitors of TROY-driven NF-kB signaling, primary screen, Q293 LMP1-TROYcd cells, NF-kB luciferase, uHTS | inhibition, % at 10 µM | 0.98% of 360,000 active | Q293 LMP1-TROYcd NF-kB luciferase reporter, 4 h;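 active = compounds whose plate-normalised and pattern-corrected inhibition of the luciferase reporter signal at the single screening dose is 50% or more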
TWEAK Fn14 block: inhibitors of TWEAK-Fn14 signaling, primary screen, luciferase reporter cells, uHTS. TWEAK-stimulated Fn14 reporter cells, luciferase luminescence, 8 h. inhibition, % at 10 µM. 2% of 360,000 active; in the data active = inhibition above about 50%
EWS-Fli block: EWS/Fli-driven NR0B1 reporter inhibitors, primary screen, A673 cells, NR0B1 luciferase, luminescence, MLPCN library | viability-normalised | inhibition, % at 12.6 µM | 0.67% of 350,000 active | AID 651661, 2012;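 active = mean inhibition of at least 50% after viability correction, with every replicate also passing that limit; inconclusive = mean reaches 50% but only one of two replicates passes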;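 also: firefly luciferase signal divided by Alamar Blue viability fluorescence both relative to DMSO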
LGR2 inh: inhibitors of bursicon-induced LGR2 CRE-luciferase signal, primary screen, cell-based, HEK293, CRE-luciferase reporter, bursicon stimulation. Drosophila bursicon receptor LGR2 (rickets). bursicon-stimulated, 4 h. inhibition, % at 9.99 µM. 0.35% of 380,000 active;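 active = drop in luminescence signal, shown as inhibition above about 50% in the replicate tests, limit read from the data, passing the limit was not always enough; inconclusive = probably only some replicates passing the limit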;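 also: agonist challenge used bursicon conditioned medium at about half maximal strength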
An asterisk follows results filed as active.

Results for O=C(NOCc1ccccc1)c1ccc(Cl)cc1 ?
PAX8 reporter: -71.9; TROY signal inh: 30.5; TWEAK Fn14 block: 65.9*; EWS-Fli block: -76.0; LGR2 inh: 43.7

Results for CNC[C@H]1Oc2cc(C#CCN(C)C)ccc2S(=O)(=O)N([C@H](C)CO)C[C@H]1C ?
EWS-Fli block: -5.0; LGR2 inh: -18.1

Results for CCN1/C(=C/c2ccc3ccccc3[n+]2CC)C=Cc2ccccc21 ?
TROY signal inh: 52.1*; TWEAK Fn14 block: 55.5*

What do the screens show for `Cc1cccc(-c2cc(C(=O)Nc3ccc4c(c3)OCCO4)c3ccccc3n2)c1`?
TROY signal inh: 12.8; TWEAK Fn14 block: 55.1*; LGR2 inh: -18.8

What do the screens show for `O=C(O)c1cccc(Nc2ccnc(Nc3cccc(C(=O)O)c3)n2)c1`?
PAX8 reporter: 23.9; TROY signal inh: -75.1; TWEAK Fn14 block: -11.6; EWS-Fli block: 63.2*; LGR2 inh: 89.9*

What do the screens show for `CCN(CC)CCN(Cc1cc2cc(C)cc(C)c2[nH]c1=O)C(=S)NCc1ccco1`?
PAX8 reporter: -12.9; TROY signal inh: 18.2; TWEAK Fn14 block: 4.8; EWS-Fli block: -3.4; LGR2 inh: 17.1

Results for COc1ccc(S(=O)(=O)N(C)C[C@@H]2Oc3ccc(NC(=O)C4CCCCC4)cc3CC(=O)N([C@H](C)CO)C[C@H]2C)cc1 ?
PAX8 reporter: -0.5; EWS-Fli block: -2.4; LGR2 inh: -20.6

Results for Cc1ccc(NC(=O)/C=C/c2ccc([N+](=O)[O-])s2)c(C)c1 ?
PAX8 reporter: 98.1*; TROY signal inh: 4.0; TWEAK Fn14 block: 90.9*; EWS-Fli block: 71.1*; LGR2 inh: 23.3

How did Cc1cccc[n+]1CC(=O)/C=C1\N(C)c2ccccc2C1(C)C do in these assays?
PAX8 reporter: 39.5; TROY signal inh: 14.6; TWEAK Fn14 block: 27.8; EWS-Fli block: 75.3*; LGR2 inh: -14.5

What do the screens show for `C[C@@H]1CN([C@@H](C)CO)C(=O)c2cc(NC(=O)Nc3ccc(C(F)(F)F)cc3)ccc2O[C@H]1CN(C)S(=O)(=O)c1cccs1`?
EWS-Fli block: -7.4; LGR2 inh: 0.6

What do the screens show for `C[C@H](O)C#Cc1ccc2c(c1)O[C@H](CN(C)Cc1ccc(-c3ccccc3)cc1)[C@H](C)CN([C@@H](C)CO)S2(=O)=O`?
PAX8 reporter: 81.1*; EWS-Fli block: 15.3; LGR2 inh: 20.1

What do the screens show for `O=C(C[C@@H]1C[C@@H]2c3cc(NS(=O)(=O)c4ccc(F)cc4)ccc3O[C@@H]2[C@@H](CO)O1)NCc1ccccc1F`?
PAX8 reporter: 8.7; EWS-Fli block: 7.0; LGR2 inh: -14.9

Results for CCOC(=O)C1=C(C)Nc2ccccc2N=C1NC(=O)c1oc2ccccc2c1COC ?
PAX8 reporter: 64.6*; TROY signal inh: 8.6; TWEAK Fn14 block: 14.6; EWS-Fli block: -8.4; LGR2 inh: 2.4

Results for CCCC(C)C(=O)Nc1cccc(NC(C)=O)c1 (configuration not stated) ?
PAX8 reporter: -8.0; TROY signal inh: 5.2; TWEAK Fn14 block: -7.9

Results for Cn1c(=N)n(CC(=O)c2ccc(F)cc2)c2ccccc21 ?
PAX8 reporter: -49.3; TROY signal inh: 48.9; TWEAK Fn14 block: -29.2; EWS-Fli block: 77.6*; LGR2 inh: -1.8

How did COc1ccccc1C#Cc1ccc([C@H]2[C@H](C#N)N(C(=O)C3CC3)[C@H]2CO)cc1 do in these assays?
PAX8 reporter: 91.1*; EWS-Fli block: 18.4; LGR2 inh: 34.8

How did CN(C)C(=O)c1cccc(-c2ccccc2[C@@H]2[C@@H](C#N)N(C(=O)C3CC3)[C@H]2CO)c1 do in these assays?
PAX8 reporter: 112.5*; EWS-Fli block: 2.3; LGR2 inh: 10.4

What do the screens show for `COc1ccc(S(=O)(=O)N(C)C[C@@H]2Oc3ncc(C#CC(C)(C)O)cc3C(=O)N([C@H](C)CO)C[C@@H]2C)cc1`?
EWS-Fli block: -12.7; LGR2 inh: 5.5

What do the screens show for `COC(=O)c1c(C)oc2ccc(N(C(=O)c3ccncc3)S(=O)(=O)c3ccc(C)cc3)cc12`?
TROY signal inh: 59.2*; TWEAK Fn14 block: 56.2*

Results for C[C@H]1CN([C@@H](C)CO)S(=O)(=O)c2ccc(C#CC3CC3)cc2O[C@H]1CN(C)C(=O)CN(C)C ?
EWS-Fli block: -2.2; LGR2 inh: -4.5

What do the screens show for `COc1cccc(NC(=O)N(C)C[C@@H]2Oc3ncc(C4=CCCCC4)cc3C(=O)N([C@H](C)CO)C[C@H]2C)c1`?
EWS-Fli block: 2.1; LGR2 inh: 14.9

Results for O=C(Nc1ccccc1)C1=C(c2ccccc2)S(=O)(=O)CCS1(=O)=O ?
PAX8 reporter: 10.1; TROY signal inh: 87.2*; TWEAK Fn14 block: 87.6*; EWS-Fli block: 40.5; LGR2 inh: 100.4*

How did COc1cc2c(c(OC)c1OC)-c1ccc(SC)c(=O)cc1C(N)CC2 (configuration not stated) do in these assays?
PAX8 reporter: 73.6*; TROY signal inh: 8.2; TWEAK Fn14 block: -2.4; EWS-Fli block: 38.8; LGR2 inh: -13.1

Results for O=C(Nc1ccc(S(=O)(=O)N2CCCC2)cc1)c1ccc(CN2CCc3ccccc3C2)cc1 ?
PAX8 reporter: 13.9; TROY signal inh: 33.4; TWEAK Fn14 block: 68.3*; LGR2 inh: 0.0

How did Oc1ccccc1C=NNc1nc2ccccc2s1 do in these assays?
PAX8 reporter: -61.6; TROY signal inh: -0.2; TWEAK Fn14 block: 57.2*; EWS-Fli block: -46.4; LGR2 inh: -76.7

How did C[C@@H]1CN([C@@H](C)CO)C(=O)Cc2cc(NC(=O)Nc3ccc(C(F)(F)F)cc3)ccc2O[C@@H]1CN(C)Cc1ccncc1 do in these assays?
PAX8 reporter: 36.8; LGR2 inh: 5.5

Results for Cc1ccc(Cl)cc1Nc1nc(-c2sc(NC(=O)c3ccco3)nc2C)cs1 ?
PAX8 reporter: 86.2*; TROY signal inh: 9.7; TWEAK Fn14 block: 17.8; EWS-Fli block: 48.9; LGR2 inh: 4.2

Results for NC(=O)c1c(NC(=O)c2ccccc2)sc2c1CCC2 ?
PAX8 reporter: -96.8; TROY signal inh: -40.6; TWEAK Fn14 block: 6.8; EWS-Fli block: -103.9

How did CC=Cc1ccc2n(c1=O)C[C@H]1[C@H](CO)[C@@H](C(=O)NCCOC)[C@@H]2N1Cc1ccccc1 (mixture of isomers) do in these assays?
PAX8 reporter: 2.6; EWS-Fli block: -12.6; LGR2 inh: 2.4

What do the screens show for `O=C(C1CC(c2ccc(F)cc2)=NO1)N1CCCc2ccccc21` (configuration not stated)?
PAX8 reporter: -0.1; TROY signal inh: -14.2; TWEAK Fn14 block: 8.4

How did Cc1cc(C(=O)Nc2cccc3c2O[C@H](CN(C)Cc2ccc(-c4ccccc4)cc2)[C@H](C)CN([C@@H](C)CO)C3=O)n(C)n1 do in these assays?
PAX8 reporter: 11.3; EWS-Fli block: -6.8; LGR2 inh: 11.4

What do the screens show for `CCCCN(Cc1cc2cc(OC)ccc2[nH]c1=O)S(=O)(=O)c1ccc(C)cc1`?
PAX8 reporter: 39.3; TROY signal inh: 46.2; TWEAK Fn14 block: 52.1*; EWS-Fli block: 8.4; LGR2 inh: 16.1

What do the screens show for `Cc1cccc(NC(=O)/C=C/c2ccc([N+](=O)[O-])s2)c1`?
PAX8 reporter: 72.5*; TROY signal inh: -39.2; TWEAK Fn14 block: 85.0*; EWS-Fli block: 67.7*; LGR2 inh: -2.7

Results for C[C@@H]1CCCCO[C@@H](CN(C)S(=O)(=O)c2ccc(Cl)cc2)[C@H](C)CN([C@H](C)CO)C(=O)c2cc(NC(=O)CCCN(C)C)ccc2O1 ?
PAX8 reporter: 10.7; EWS-Fli block: -8.8; LGR2 inh: 18.6
